Assay outcomes deposited in PubChem by several laboratories.
pPAFAH FP inh: inhibitors of human plasma PAF acetylhydrolase (pPAFAH); recombinant pPAFAH, FP-rhodamine probe fluorescence polarization; hit rate 1.5% among 330,000; AID 463082; Q13093; inhibition, % at 3.39 µM;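 active means inhibition above the mean inhibition across the screen plus 3 SD, cut at about 25% in these data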;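 further: inhibitors block binding of the rhodamine activity-based probe so polarization drops; 0% = enzyme with DMSO and 100% = wells lacking pPAFAH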
PAFAH1B2 FP inh: inhibitors of human PAFAH1B2; P68402; AID 492953; recombinant PAFAH1B2, FP-rhodamine activity probe, fluorescence polarization; hit rate 1.2% among 340,000; inhibition, % at 3.39 µM;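 active means inhibition above the mean of all tested compounds plus 3 SD, cut at about 24% in these data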;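 further: 0% = enzyme with DMSO and 100% = wells lacking PAFAH1B2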
Target sequence (P68402 whole entry, looked up): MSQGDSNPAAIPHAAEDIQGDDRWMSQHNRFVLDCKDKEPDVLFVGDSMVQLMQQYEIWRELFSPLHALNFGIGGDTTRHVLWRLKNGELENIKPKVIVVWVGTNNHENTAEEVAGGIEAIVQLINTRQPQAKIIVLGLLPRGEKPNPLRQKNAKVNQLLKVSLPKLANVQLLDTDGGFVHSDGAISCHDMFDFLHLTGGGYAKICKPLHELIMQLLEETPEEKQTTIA
M18AAP inhibitor: blocks P. falciparum M18 aspartyl aminopeptidase; recombinant PfM18AAP, H-Glu-NHMec fluorogenic cleavage; inhibition, % at 7.35 µM; hit rate 1.2% among 290,000; AID 1822;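 active means inhibition above the campaign mean inhibition over all tested compounds plus 3 SD, cut at about 28% in these data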;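 further: 0% = plate median of test compound wells and 100% = 2 mM ZnCl2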
PAFAH1B3 inh: PAFAH1B3 (human) inhibition; hit rate 0.28% among 340,000; recombinant PAFAH1B3, FP-rhodamine probe, fluorescence polarization; Q15102; inhibition, % at 3.39 µM; AID 492972;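 active means inhibition above the screen-wide average of all tested compounds plus 3 SD, cut at about 25% in these data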;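 further: 0% = enzyme with DMSO only and 100% = wells lacking PAFAH1B3 protein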
Target sequence (Q15102 whole entry, looked up): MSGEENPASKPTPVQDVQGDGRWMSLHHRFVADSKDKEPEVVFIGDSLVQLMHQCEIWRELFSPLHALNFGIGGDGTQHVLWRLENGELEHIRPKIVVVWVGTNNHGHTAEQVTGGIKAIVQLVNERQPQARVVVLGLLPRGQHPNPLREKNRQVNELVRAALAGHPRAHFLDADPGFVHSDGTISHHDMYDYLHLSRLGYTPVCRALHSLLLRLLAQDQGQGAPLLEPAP
PAFAH2 inh: inhibitors of human PAFAH2; AID 492956; recombinant PAFAH2, FP-rhodamine activity probe, fluorescence polarization; Q99487; hit rate 0.99% among 340,000; inhibition, % at 3.39 µM;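 active means inhibition above the mean over all tested compounds plus 3 SD, cut at about 30% in these data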;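 further: inhibitors block probe labeling of enzyme so polarization drops; 0% = enzyme with DMSO and 100% = wells lacking PAFAH2 protein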
DSG3 Ab inh: human desmoglein-3 autoantibody binding inhibition; DSG3-coupled beads, scFv-anti-DSG3-GFP binding, flow cytometry; active compounds read low; binding (percent of control), % at 10 µM; hit rate 0.48% among 310,000;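 active means binding more than 3 SD below its plate's average and above zero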;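 further: hits lower antibody fragment binding to DSG3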
An asterisk follows results filed as active; / = no result given. Sampled rows, rich in hits. Any-hit rate of the full collection: about 3.8%.

SMILES | pPAFAH FP inh | PAFAH1B2 FP inh | M18AAP inhibitor | PAFAH1B3 inh | PAFAH2 inh | DSG3 Ab inh
O=C(NCCc1ccc(Cl)cc1)C1CCC(=O)N1C1CCCC1 (centres undefined) | -2 | 56* | -18 | 5 | 3 | 100
COc1ccc2ccccc2c1/C=N/N1C(=O)CSC1=S | 17 | 3 | 30* | 0 | 10 | /
COc1ccc(S(=O)(=O)N(C)C[C@H]2Oc3ccc(NS(=O)(=O)c4ccc(F)cc4)cc3C(=O)N([C@H](C)CO)C[C@@H]2C)cc1 | 14 | 25* | / | 4 | -1 | 102
O=C(O)c1cccc(N2C(=O)CSC2c2ccccc2)c1 (centres undefined) | 3 | 27* | 0 | 6 | -8 | 95
O=c1c2ccccc2[nH]c2ccc(O)cc12 | 29* | 10 | -22 | 14 | 18 | 95
C#CC1(NC(=S)Nc2cccc(OC)c2)CCCCC1 | / | / | / | / | / | 107
Cc1ccnc(NS(=O)(=O)c2ccc(NC(=O)Cc3ccc(Br)cc3)cc2)n1 | 16 | 5 | -9 | 18 | 7 | 94
N#Cc1ccsc1NC(=O)COC(=O)c1ccc2ccccc2c1 | 7 | -7 | 2 | 1 | 10 | 63*
Nn1cnnc1SCC(=O)N1CCc2ccccc2C1 | -2 | 4 | / | 2 | 3 | 99
COc1ccc(-c2csc(=Nc3ccccc3)n2CCO)cc1 | 8 | 2 | 30* | -2 | 0 | 112
O=C(COC(=O)c1cc(Cl)ccc1Cl)Nc1ccc2[nH]c(=O)[nH]c2c1 | -2 | 0 | / | 1 | 9 | 105
O=C1C2C3C=CC(C3)C2C(=O)N1c1ccccc1 (centres undefined) | 4 | 2 | 1 | 13 | 0 | 93
CCOC(=O)Cc1cc(=O)n2[nH]c(-c3ccc(C)cc3)cc2n1 | 34* | 3 | -12 | -1 | 6 | 120
O=C(NNC(=O)C12CC3CC(CC(C3)C1)C2)c1cccc([N+](=O)[O-])c1 | 6 | 30* | 4 | 6 | 1 | /
Cc1ccc(CNC(=O)Nc2ccc(F)cc2F)n1C | / | 4 | 30* | 7 | 11 | 99
Cc1ccccc1CS(=O)(=O)Cc1ccc(C(=O)NCc2ccco2)o1 | 25* | 2 | 11 | 1 | -3 | 115
O=C(CSc1ncn[nH]1)NCCc1ccccc1 | -3 | 3 | 9 | 0 | -6 | /
COc1cccc(C(=O)NCCS(=O)(=O)N2CCCC(C)C2)c1 (centres undefined) | / | / | / | / | / | 99
CN(c1ccc(C(=O)NC2CC3CCC2C3)cc1)S(C)(=O)=O (centres undefined) | 2 | 1 | 5 | -1 | 1 | 6.6*
COC(=O)/C=C1/N/C(=N\c2nc(C)cc(C)n2)N(c2ccc(Cl)cc2)C1=O | 0 | 2 | 6 | 7 | 11 | /
S=c1[nH]nc(COc2ccccc2)n1/N=C/C=C/c1ccco1 | 22 | / | 25 | / | / | 81*
O=C(NC(=S)NCC1CCCO1)c1ccc(Br)o1 (centres undefined) | 0 | -2 | -10 | -1 | -2 | 110
COc1cc(/C=N/NC(=O)NC23CC4CC(CC(C4)C2)C3)ccc1O | 8 | 15 | 9 | 12 | 9 | 114
Cc1cc(/C=N/NC(N)=S)c(C)n1-c1ccc(Br)cc1 | 11 | 3 | 21 | 1 | 5 | 104
COc1ccc(CNC(=O)CCSCc2cccc(F)c2)cc1 | 27* | 8 | -11 | 7 | 5 | 104
SMILES | pPAFAH FP inh | PAFAH1B2 FP inh | M18AAP inhibitor | PAFAH1B3 inh | PAFAH2 inh | DSG3 Ab inh
COc1ccc(N(C(=O)Cn2nnc(-c3ccc(C)o3)n2)C(C(=O)NC2CCCC2)c2ccncc2)cc1 (centres undefined) | -1 | -4 | -3 | 2 | -6 | /
CC(C)(C)C(=O)OCc1ccc(C2=CC(=O)CC(C)(C)C2=O)cc1 | / | / | / | / | / | 100
Cc1ccc(-c2csc(N3CCC[C@@H]3C(=O)NCCn3c(-c4ccncc4)nc4ccccc43)n2)cc1 | 5 | -2 | 0 | 0 | -10 | 110
CC[n+]1c(/C=C/N(C)c2ccccc2)oc2ccc(F)cc21 | -2 | 4 | 31* | 1 | 3 | 270
O=S(=O)(Nc1ncccn1)c1ccc(NC(=S)NCCc2ccc(Cl)cc2)cc1 | 1 | 44* | -8 | -3 | 0 | 101
O=C(CNS(=O)(=O)c1ccc2ccccc2c1)OCc1csc(-c2ccccc2)n1 | 16 | 28* | 5 | 1 | -11 | 102
C[C@H]1COC(=O)[C@H](Cc2ccc(F)cc2)CC/C=C/C[C@@H](CC(=O)N[C@@H](CO)Cc2ccccc2)C(=O)N1 | -1 | 17 | / | -1 | 8 | 97
CC(C)(C)NC(=O)C(=O)NC(=O)c1c(F)cccc1Cl | 8 | -2 | -9 | 8 | -4 | 107
CC(C(=O)N1CCc2ccccc2C1)N(c1ccccc1)S(C)(=O)=O (centres undefined) | 0 | 2 | -4 | 9 | -6 | 94
Cc1nc(NC(=O)/C=C/c2ccccc2)sc1C(=O)Nc1ccc(Cl)cc1 | -3 | -3 | -2 | 0 | -7 | 80
COC(=O)c1c(NC(=O)Cc2ccccc2)sc2c1CC(C)(C)NC2(C)C | 10 | -4 | 29* | 10 | 16 | 104
O=C(CN(C1CCCCC1)S(=O)(=O)c1ccc(F)cc1)NCC1CCCO1 (centres undefined) | / | 6 | / | 8 | 3 | 101
COc1cc2cc(CCOC(=O)c3ccco3)oc(=O)c2cc1OC | 0 | -6 | / | 1 | 1 | 103
CCN(C(=O)c1ccnn1C)c1ccccc1 | 2 | 1 | 0 | 3 | 3 | 100
COc1ccc(S(=O)(=O)NCC(=O)N(Cc2ccco2)C(C(=O)NC(C)(C)C)C(C)C)cc1 (centres undefined) | -2 | 4 | 3 | 0 | -3 | 103
O=C1CSC(c2cccc([N+](=O)[O-])c2)N1C1CC2CCC1C2 (centres undefined) | 0 | 24* | -4 | -2 | 2 | 99
COc1cc(C(=O)Nc2nnc(C)s2)c([N+](=O)[O-])cc1OC | -1 | 2 | 0 | 4 | -4 | 85*
CCCNC(=O)c1ccc(N2CCC3(CC2)CC(c2ccccc2)=NO3)c(NC(=O)Cc2ccc(F)cc2)c1 | 12 | 3 | -9 | 4 | 20 | /
COC(=O)[C@]1(C)N[C@H](CN(C)C(=O)c2ccc(C)cc2)[C@@H]2C(=O)N(C)C(=O)[C@@H]21 | -9 | -1 | / | 7 | -3 | 105
C[C@H](CO)N1C[C@H](C)[C@@H](CN(C)C(=O)Nc2ccc(C(F)(F)F)cc2)Oc2ccc(NS(=O)(=O)c3cccs3)cc2C1=O | 13 | 2 | / | 5 | 10 | 110
CCCCn1c(CCC(=O)O)ccc1-c1cccs1 | 28* | 10 | -11 | -2 | 4 | /
COC(=O)CCCC1=CC2=CC(=O)C(C)(OC(=O)c3cccs3)C(=O)C2=CO1 (centres undefined) | 43* | / | / | / | / | /
CC(C)Oc1ccc(C(=O)NCCCNC(=O)c2cccnc2)cc1 | 2 | 6 | -2 | 11 | -4 | 113
COc1cccc(/C=N/NC(=S)Nc2cccc(C(=O)O)c2)c1 | 0 | 1 | 29* | 5 | 6 | 97
COc1ccc2sc(-c3ccc(N(C)C)cc3)c(C#CCCO)c2c1 | 26* | 5 | / | 13 | 5 | 97
CCc1ccc(N2C(=O)Cc3c2nc(N)c(C#N)c3N)cc1 | 11 | 9 | 6 | 4 | 0 | 104
COc1ccc(CCN2CC(C(=O)NCc3cccc(F)c3)CCC2=O)cc1 (centres undefined) | / | / | / | / | / | 104
NC(=O)NNC(=S)Nc1cccc2ccccc12 | 7 | -1 | 50* | 6 | 1 | 103
